Most compounds without a hit are left out; they make up all but 3.1% or so of the library.
CASP6 VEID inh – human caspase-6 inhibitors, primary screen, biochemical, VEID-R110 fluorescence, single point, set 2; P55212; purified caspase-6, Z-VEID-R110 cleavage fluorescence; inhibition, % at 12.5 µM; hit rate 0.53% among 350,000; AID 686996, 2013;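 active = mean inhibition across replicates at least about 35%, with every replicate also reaching that limit, limit read from the data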;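 also: 0% = median of neutral control wells and 100% = no fluorescence left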
SIRT5 block – SIRT5 desuccinylase inhibitors, primary screen, biochemical, fluorescence imaging, single point, set 5 | NAD-dependent protein deacylase sirtuin-5, mitochondrial (Homo sapiens), Q9NXA8 | Purified SirT5, succinyl-peptide AMC, trypsin-coupled fluorescence | inhibition, % at 15 µM | hit rate 1.1% among 330,000; in the data active = inhibition above about 15%
ERAP1 HTS inh – human ERAP1 aminopeptidase inhibitors, primary screen, biochemical, single point, plate reader | Endoplasmic reticulum aminopeptidase 1 (Homo sapiens), Q9NZ08 | inhibition, % at 10.7 µM | hit rate 0.15% among 340,000 | recombinant ERAP1, Leu-AMC fluorescence, 60 min;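 active = mean replicate inhibition of at least 30%, or all replicates individually reaching that 30% level; inactive = mean below 30% and not every replicate reaching it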;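 also: 0% = neutral control wells and 100% = L-leucinethiol positive control wells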
Target sequence (Q9NZ08 whole entry, looked up): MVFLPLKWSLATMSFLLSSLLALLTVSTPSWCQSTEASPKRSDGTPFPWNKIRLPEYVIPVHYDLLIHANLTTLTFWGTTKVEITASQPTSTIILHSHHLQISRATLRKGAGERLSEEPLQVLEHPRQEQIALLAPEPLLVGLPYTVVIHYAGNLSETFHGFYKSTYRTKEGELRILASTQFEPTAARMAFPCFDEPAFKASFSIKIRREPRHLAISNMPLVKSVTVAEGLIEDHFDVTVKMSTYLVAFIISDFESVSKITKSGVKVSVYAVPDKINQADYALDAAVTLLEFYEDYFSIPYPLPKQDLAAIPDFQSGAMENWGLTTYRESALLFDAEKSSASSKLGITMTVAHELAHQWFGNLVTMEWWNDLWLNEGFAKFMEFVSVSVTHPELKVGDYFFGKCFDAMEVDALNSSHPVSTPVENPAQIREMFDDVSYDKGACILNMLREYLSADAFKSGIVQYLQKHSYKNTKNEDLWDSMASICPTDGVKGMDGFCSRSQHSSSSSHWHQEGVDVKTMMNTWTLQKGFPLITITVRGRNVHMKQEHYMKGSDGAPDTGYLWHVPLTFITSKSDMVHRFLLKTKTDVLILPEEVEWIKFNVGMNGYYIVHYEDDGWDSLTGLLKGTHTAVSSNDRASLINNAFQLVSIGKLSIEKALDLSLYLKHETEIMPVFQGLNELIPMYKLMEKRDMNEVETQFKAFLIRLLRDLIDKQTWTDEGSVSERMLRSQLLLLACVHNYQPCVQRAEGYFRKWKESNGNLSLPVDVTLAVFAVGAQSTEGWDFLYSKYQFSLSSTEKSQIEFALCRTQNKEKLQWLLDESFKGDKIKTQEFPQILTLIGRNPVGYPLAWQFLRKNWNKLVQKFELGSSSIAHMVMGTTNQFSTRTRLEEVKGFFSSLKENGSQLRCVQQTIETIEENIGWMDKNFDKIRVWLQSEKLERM
FGF22 binding – binders of human FGF22 protein, primary screen, FGF22 synaptogenesis inhibitor project, biophysical, thermal shift, single point. recombinant FGF22 thermal shift, SYPRO orange fluorescence; percent of sucrose octasulfate shift, DMSO zero. activity (Tm shift, normalised), % at 9.99 µM. hit rate 1.5% among 340,000;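 active = mean Tm shift, scaled 0 neutral to 100 positive control, at about 1.3% or above, every replicate too, limit read from the data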
* hit, by the source's call.

Results for CSc1cccc(NC(=O)CCCNC(=O)c2ccc(Cl)cc2)c1 ?
CASP6 VEID inh: 3.7; ERAP1 HTS inh: 51.1*; FGF22 binding: -0.9

Results for Cn1nc2c(c1C(=O)N1CCCC(C(=O)c3cc(F)ccc3F)C1)CCCC2 (stereo not given) ?
CASP6 VEID inh: -3.0; SIRT5 block: -1.0; ERAP1 HTS inh: -4.2; FGF22 binding: 43.4*

How did CC(C)C#Cc1cnc2c(c1)C(=O)N([C@@H](C)CO)C[C@H](C)[C@@H](CN(C)C(=O)Nc1cc(F)ccc1F)O2 do in these assays?
CASP6 VEID inh: -3.3; SIRT5 block: -1.2; ERAP1 HTS inh: 2.8; FGF22 binding: -0.2

Results for Cc1ccc(S(=O)(=O)N2C[C@H](O)COC[C@@H]3O[C@@H](CC(=O)N[C@H]4CCN(Cc5ccccc5)C4)CC[C@H]32)cc1 ?
CASP6 VEID inh: 1.2; SIRT5 block: 2.5; ERAP1 HTS inh: -0.8; FGF22 binding: 0.0

What do the screens show for `C[C@H](CO)N1C[C@H](C)[C@H](CN(C)C(=O)NC2CCCCC2)Oc2ccc(NC(=O)Nc3ccccc3)cc2C1=O`?
CASP6 VEID inh: 2.5; SIRT5 block: 21.7*; ERAP1 HTS inh: -1.9; FGF22 binding: -0.7

What do the screens show for `COc1ccc(-n2c(=S)[nH]c3ccccc3c2=S)cc1`?
CASP6 VEID inh: 1.7; SIRT5 block: -4.2; ERAP1 HTS inh: -1.5; FGF22 binding: -0.1

What do the screens show for `C[C@H]1CN([C@@H](C)CO)S(=O)(=O)c2ccc(C#Cc3ccc(F)cc3)cc2O[C@@H]1CN(C)S(=O)(=O)c1ccc(F)cc1`?
CASP6 VEID inh: -0.3; SIRT5 block: 23.7*; ERAP1 HTS inh: -1.5

Results for Cc1ccc(S(=O)(=O)Nc2ccc3c(c2)CC(=O)N([C@@H](C)CO)C[C@H](C)[C@H](CN(C)Cc2ccc(-c4ccccc4)cc2)O3)cc1 ?
CASP6 VEID inh: -0.3; SIRT5 block: 18.0*; ERAP1 HTS inh: -1.8; FGF22 binding: -0.2

Results for CCOc1ccc(NC(=O)CN(C)C(=O)C2CC(=O)N(CCc3ccc(OC)c(OC)c3)C2)cc1OCC (stereo not given) ?
CASP6 VEID inh: -1.4; SIRT5 block: -1.8; ERAP1 HTS inh: 0.3; FGF22 binding: 6.3*

How did C[C@@H]1CN([C@H](C)CO)C(=O)c2cccc(NS(=O)(=O)c3ccc(F)cc3)c2O[C@H]1CN(C)CC1CCCCC1 do in these assays?
CASP6 VEID inh: 1.8; SIRT5 block: -1.1; ERAP1 HTS inh: 0.4; FGF22 binding: -0.1

What do the screens show for `FC(F)c1nc2ccccc2[nH]1`?
CASP6 VEID inh: 1.8; SIRT5 block: 4.9; ERAP1 HTS inh: -1.7

What do the screens show for `Cc1ccc(S(=O)(=O)Nc2ccc3c(c2)C(=O)N([C@@H](C)CO)C[C@@H](C)[C@H](CN(C)C(=O)c2ccncc2)OCCCC[C@@H](C)O3)cc1`?
FGF22 binding: -0.1

What do the screens show for `CCC(=O)N(C)C[C@H]1Oc2cc(-c3ccc(C#N)cc3)ccc2S(=O)(=O)N([C@@H](C)CO)C[C@H]1C`?
CASP6 VEID inh: -1.0; SIRT5 block: 0.8; ERAP1 HTS inh: 0.7; FGF22 binding: 0.0

Results for CN(C)CC(=O)Nc1ccc2c(c1)[C@H]1C[C@H](CC(=O)NCC3CC3)O[C@H](CO)[C@H]1O2 ?
CASP6 VEID inh: -0.3; SIRT5 block: 0.8; ERAP1 HTS inh: -1.0; FGF22 binding: 0.1

Results for CCOc1ccccc1C(=O)Nc1ccc2nc3n(c(=O)c2c1)CCCCC3 ?
CASP6 VEID inh: 6.8; SIRT5 block: 23.1*; ERAP1 HTS inh: -4.2; FGF22 binding: -0.2

Results for COc1cccc(C(=O)NCC2(c3ccccc3)CCCC2)c1 ?
CASP6 VEID inh: -2.9; SIRT5 block: 1.9; ERAP1 HTS inh: 4.7; FGF22 binding: 43.0*

What do the screens show for `CC(=O)c1cccc(CN2CCN(CC=C(C)C)C(CCO)C2)c1` (stereo not given)?
CASP6 VEID inh: -7.9; SIRT5 block: 16.7*; ERAP1 HTS inh: 4.5; FGF22 binding: 0.2

Results for O=C(NCC[C@H]1CC[C@H](NC(=O)C2CCOCC2)[C@H](CO)O1)Nc1ccc(Cl)cc1 ?
CASP6 VEID inh: -1.2; SIRT5 block: 1.7; ERAP1 HTS inh: 3.7

What do the screens show for `CO[C@H]1CN(C)C(=O)c2ccc(NC(=O)c3ccccc3F)cc2OC[C@H](C)N(C(C)=O)C[C@H]1C`?
CASP6 VEID inh: -2.4; SIRT5 block: -1.7; ERAP1 HTS inh: 2.2; FGF22 binding: -0.3

Results for COc1ccc(/C=C(\C#N)C(=O)N=CN(C)C)cc1 ?
CASP6 VEID inh: 3.8; SIRT5 block: -0.2; ERAP1 HTS inh: -2.1; FGF22 binding: 0.0

How did C/[N+]([O-])=C/c1c(OCc2ccc(Cl)cc2Cl)ccc2ccccc12 do in these assays?
CASP6 VEID inh: 3.6; SIRT5 block: 0.8; ERAP1 HTS inh: -0.5; FGF22 binding: 44.9*

Results for O=S(=O)(Nc1ccccc1O)c1cccc2cccnc12 ?
CASP6 VEID inh: 0.1; SIRT5 block: 3.4; ERAP1 HTS inh: -0.4; FGF22 binding: 0.0

How did O=C(CN1CCOCC1)NCC[C@H]1CC[C@@H](NC(=O)Nc2ccc(F)cc2)[C@@H](CO)O1 do in these assays?
CASP6 VEID inh: -1.0; SIRT5 block: 3.6; ERAP1 HTS inh: -1.5; FGF22 binding: 1.2

What do the screens show for `C/C=C/c1ccc([C@@H]2[C@H](CO)N(CC3CC3)[C@H]2CNC(=O)c2ccccc2)cc1`?
CASP6 VEID inh: -0.8; SIRT5 block: -1.6; ERAP1 HTS inh: 2.5; FGF22 binding: 0.4

Results for O=C(CN1C(=O)C2C3C=CC(C3)C2C1=O)Nc1ccc2nccnc2c1 (stereo not given) ?
CASP6 VEID inh: 2.1; ERAP1 HTS inh: -1.0; FGF22 binding: 0.6

What do the screens show for `CCCN(C)C[C@@H]1OCCCC[C@@H](C)Oc2ccc(NS(=O)(=O)c3c(C)noc3C)cc2C(=O)N([C@@H](C)CO)C[C@@H]1C`?
CASP6 VEID inh: 1.2; SIRT5 block: 0.4; ERAP1 HTS inh: -14.0; FGF22 binding: 0.8

What do the screens show for `C[C@@H]1CN([C@@H](C)CO)S(=O)(=O)c2ccc(C3=CCCCC3)cc2O[C@@H]1CN(C)C(=O)Cc1ccccc1`?
CASP6 VEID inh: 2.8; SIRT5 block: 18.5*; ERAP1 HTS inh: 0.3; FGF22 binding: -0.5

What do the screens show for `CC(C)=CCn1c2ccc(NC(=O)NCc3ccc(F)cc3)cc2c(=O)n1C`?
CASP6 VEID inh: 2.5; SIRT5 block: -4.0; ERAP1 HTS inh: 0.3; FGF22 binding: -0.2

Results for C/C=C/c1ccc([C@@H]2[C@H](CO)N(CC3CC3)C23CN(S(=O)(=O)CC)C3)cc1 ?
CASP6 VEID inh: -1.1; SIRT5 block: 22.6*; ERAP1 HTS inh: -2.4

How did Cc1nc(-c2ccc3c(c2)OCCO3)cs1 do in these assays?
CASP6 VEID inh: 0.2; SIRT5 block: -2.8; ERAP1 HTS inh: -3.6; FGF22 binding: 43.1*

What do the screens show for `C[C@@H]1CN([C@H](C)CO)C(=O)c2cccc(NC(=O)CCCCCC(=O)Nc3ccccc3N)c2O[C@H]1CN(C)Cc1ccc(Cl)c(Cl)c1`?
CASP6 VEID inh: 0.8; SIRT5 block: 15.4*; ERAP1 HTS inh: 2.8; FGF22 binding: -0.1

How did Cc1noc(C)c1S(=O)(=O)Nc1ccc2c(c1)C(=O)N([C@@H](C)CO)C[C@@H](C)[C@@H](CN(C)C(=O)NC1CCCCC1)OCCCC[C@@H](C)O2 do in these assays?
CASP6 VEID inh: -1.1; SIRT5 block: 4.3; ERAP1 HTS inh: 0.0; FGF22 binding: -0.7

Screening data as filed in PubChem BioAssay.
